Measurements: PubChem BioAssay AID1159580 (chemical genetic matrix, 2015)
About 2,000 (36%) of roughly 5,500 compounds were called active. Not shown: some 18% with an inconclusive outcome. No stated cut-off is given here; in the data, active means normalized growth mostly below about 0.91 (no sharp cut-off); inconclusive means no clear call, values can overlap the other calls; inactive means mostly above about 0.92. The list shows a part of the results.

Experiment: chemical genetic growth profiling, strain panel (AID 1159580);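 further: tested at 20 µM; growth read once vehicle control cultures reached saturation at 30 °C; 1 = growth at the plate median or of vehicle wells; lower values mean less growth of the strain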
Details: S. cerevisiae deletion strains, growth OD

Measured: normalized growth

CCOC(=O)c1c(C)cc(O)c(C)c1O
inactive: locus YBR021W, strain FUR4, active compounds read low 0.975 | locus YBR229C, strain ROT2, active compounds read low 0.976 | locus YCL029C, strain bik1, active compounds read low 0.955 | locus YDL035C, strain GPR1, active compounds read low 1.01 | locus YDL074C, strain BRE1, active compounds read low 0.981 | locus YDL101C, strain DUN1, active compounds read low 0.986 | locus YDL134C, strain PPH21, active compounds read low 0.979 | locus YDL185W, strain tfp1, active compounds read low 0.969 | locus YDL192W, strain arf1, active compounds read low 0.931 | locus YDR150W, strain NUM1, active compounds read low 0.98 | locus YDR162C, strain NBP2, active compounds read low 0.966 | locus YDR502C, strain sam2, active compounds read low 0.929 | locus YEL061C, strain CIN8, active compounds read low 0.975 | locus YER110C, active compounds read low 0.938 | locus YER155C, strain BEM2, active compounds read low 0.941 | locus YER167W, strain BCK2, active compounds read low 0.961 | locus YGL078C, strain dbp3, active compounds read low 0.968 | locus YGL248W, strain PDE1, active compounds read low 0.992 | locus YGR135W, strain pre9, active compounds read low 0.931 | locus YGR252W, strain gcn5, active compounds read low 1.07 | locus YHR030C, strain SLT2, active compounds read low 0.978 | locus YHR079C, strain IRE1 (second series), active compounds read low 0.945 | locus YHR094C, strain hxt1, active compounds read low 0.932 | locus YHR129C, strain ARP1, active compounds read low 0.988 | locus YHR200W, strain rpn10, active compounds read low 0.933 | locus YIL066C, strain RNR3, active compounds read low 0.999 | locus YIL073C, strain SPO22, active compounds read low 1.02 | locus YIR030C, strain dcg1, active compounds read low 0.952 | locus YJL095W, strain BCK1, active compounds read low 0.936 | locus YJL134W, strain LCB3, active compounds read low 0.965 | locus YJL168C, strain set2, active compounds read low 0.945 | locus YJL187C, strain SWE1 (second series), active compounds read low 0.996 | locus YJR043C, strain POL32, active compounds read low 0.949 | locus YKL009W, strain mrt4, active compounds read low 1.01 | locus YKL068W, active compounds read low 0.945 | locus YKL085W, strain MDH1 (second series), active compounds read low 0.943 | locus YKL085W, strain MDH1, active compounds read low 0.943 | locus YLR039C, strain RIC1, active compounds read low 1.04 | locus YLR058C, strain SHM2, active compounds read low 0.97 | locus YLR102C, strain apc9, active compounds read low 0.946 | locus YLR268W, strain sec22, active compounds read low 0.918 | locus YLR330W, strain CHS5, active compounds read low 0.976 | locus YML016C, strain PPZ1, active compounds read low 0.956 | locus YML032C, strain rad52, active compounds read low 0.917 | locus YML124C, strain tub3, active compounds read low 0.935 | locus YMR078C, strain ctf18, active compounds read low 0.924 | locus YMR223W, strain ubp8, active compounds read low 0.952 | locus YMR263W, strain SAP30, active compounds read low 0.97 | locus YMR307W, strain GAS1, active compounds read low 0.923 | locus YNL067W, strain RPL9B, active compounds read low 0.978 | locus YNL233W, strain BNI4, active compounds read low 0.956 | locus YNL250W, strain rad50, active compounds read low 0.963 | locus YNL271C, strain bni1, active compounds read low 0.941 | locus YNL298W, strain CLA4, active compounds read low 0.964 | locus YNL322C, strain KRE1, active compounds read low 0.968 | locus YNR052C, strain pop2, active compounds read low 0.993 | locus YOL006C, strain TOP1, active compounds read low 0.887 | locus YOL012C, strain htz1 0.713 | locus YOR061W, strain CKA2, active compounds read low 0.98 | locus YOR069W, strain VPS5, active compounds read low 0.975 | locus YOR136W, strain idh2, active compounds read low 0.957 | locus YOR144C, strain elg1, active compounds read low 0.939 | locus YOR184W, strain ser1, active compounds read low 0.89 | locus YOR316C, strain cot1, active compounds read low 0.959 | locus YPL055C, strain LGE1, active compounds read low 0.954 | locus YPR141C, strain kar3, active compounds read low 0.924 | locus YPR163C, strain tif3, active compounds read low 0.918 | locus YPR167C, strain met16, active compounds read low 0.945 | strain wtn01, active compounds read low 0.909
active: locus YDR101C, strain arx1, active compounds read low 0.901 | locus YDR318W, strain mcm21, active compounds read low 0.901 | locus YDR388W, active compounds read low 0.916 | locus YGL086W, strain mad1, active compounds read low 0.916 | locus YIL125W, strain kgd1, active compounds read low 0.922 | locus YKR001C, strain vps1, active compounds read low 0.887 | locus YLR371W, strain rom2, active compounds read low 0.717 | locus YLR418C, strain cdc73, active compounds read low 0.806 | locus YNL307C, strain MCK1, active compounds read low 0.875 | locus YOL147C, strain pex11, active compounds read low 0.914 | locus YPR119W, strain clb2, active compounds read low 0.928
